The full list was thinned out, with hits kept by preference.
Vaccinia pol inh: vaccinia E9 polymerase processive synthesis inhibitors, primary screen, biochemical, absorbance. normalized absorbance, % (concentration not given with the values). Vaccinia virus DNA polymerase (E9) processive complex. in vitro processive DNA synthesis, absorbance read-out; hits give low values. 46,000 compounds, 0.94% hits; in the data active means normalized absorbance mostly below about 85%, no sharp cut-off; inactive means mostly above about 86%
* marks the source's active call; other numbers are inactive results; ! = not active in a repeat.

SMILES	Vaccinia pol inh
CC(C)/C=C1\CCCCC1O (stereo not drawn)	97
CN(c1ccccc1C(=O)O)S(=O)(=O)c1ccc2c3c(cccc13)C(=O)N2	50*
CCOC(=O)N1CCN(CC(O)COc2ccc3ccccc3c2)CC1 (stereo not drawn)	100
COc1cc2cc(=O)[nH]c(C)c2cc1OC	97
N=c1oc2cc(O)ccc2cc1C(=O)Nc1cccc(C(F)(F)F)c1	102
CC(=O)Nc1c(C(=O)O)oc2ccc(Br)cc12	100
CCc1nnc(NC(=O)c2noc3c2COc2ccc(C)cc2-3)s1	98
NNc1nc2cc3c(cc2s1)OCO3	50*
CCOC(=O)N1CCN(S(=O)(=O)c2ccccc2)CC1	100
CN(C)N1C(=O)c2cccc3cccc(c23)C1=O	88
CN1/C(=C\C=C2C(=O)c3ccccc3C2=O)Sc2ccccc21	104
Cc1ccc(C)c(NC(=O)c2nccnc2COC(=O)c2cccc(F)c2)c1	103
CCCCN(C)C(=O)c1cc2c(Cl)nc3ccccc3c2s1	101
CC1=C(C(=O)Nc2ccccc2)Oc2ccccc2N1	99
COCc1cc(C)nc2sc3c(nnn4c5ccccc5nc34)c12	99
N=C1S/C(=C/c2ccco2)C(=O)N1c1nccs1	52*
CC(C)CCNC(=O)c1ccc2c(=O)n3c(nc2c1)CCCCC3	100
NC(CSCc1oc(-c2ccccc2)cc1C(=O)O)C(=O)O (stereo not drawn)	77*
COc1cccc2cc(-c3cn(-c4ccc(F)c(F)c4)c(=S)[nH]3)c(=O)oc12	100
Clc1ccc(C=NCc2ccc(-c3cccs3)s2)cc1	99
Cc1ccc(C2=NS(=O)(=O)N(C)C(C(=O)Nc3sc4c(c3C(N)=O)CCCC4)=C2)cc1	99
CCOC(=O)N1CCN(c2cc(C(F)(F)F)nc3c(Cl)cccc23)CC1	104
Cc1ccc(C(=O)/C=C2\N/C(=N\S(=O)(=O)c3ccc(N)cc3)NC2=O)cc1	100
Nc1nc2ccccc2n1CCN1CCCCC1	100
CCN1CCCC1CNC(=O)c1nnc(Cc2cccc(F)c2)o1 (stereo not drawn)	108
SMILES	Vaccinia pol inh
S=c1nc2[nH]c(=S)[nH]c(=S)c2c(-c2ccco2)[nH]1	60*
CC1CC(C)CN(CCCNC(=O)c2cc3c(=O)[nH]c4ccccc4c3s2)C1 (stereo not drawn)	58*
NC(CSCc1ccccc1Cl)C(=O)O (stereo not drawn)	99
Cc1ccc(CNC(=O)c2c[nH]c3ccc(S(=O)(=O)Nc4ccc(C)cc4C)cc3c2=O)cc1	100
Nc1sc(-c2ccccc2)c(Cc2ccccc2)c1C(=O)O	90*
CN(C)/C=C/c1cc2c(cn1)C(=O)c1ccccc1-2	92
CN1C(=O)/C(=C/c2cn(CC(=O)O)c3ccccc23)c2ccccc21	73*
COc1ccc2c(c1)c1c3n2CCNC3CCC1 (stereo not drawn)	92
CC(O)CN=c1cc(-c2ccccc2)oc2ccc(Cl)cc12 (stereo not drawn)	46*
COCC(C)Nc1nc(-c2ccc(Cl)cc2)cs1 (stereo not drawn)	100
CCc1nnc(SCc2ccccc2)c2cc3occc3n12	91
Fc1ccc(C2Nc3ccc(OC(F)(F)F)cc3C3C=CCC32)cc1 (stereo not drawn)	97
COc1ccc2c(c1)c1nc(N(C)C)nc3c1n2CCN3C	11*
Cc1c(CN(C)C)c2c(n1Cc1ccccc1)C(=O)c1ccc(Br)cc1-2	68*
NNc1nc2cc3c(cc2s1)OCCO3	52*
O=C(O)/C=C/c1ccc(Br)o1	72*
COc1ccc(Nc2ccnc3ccccc23)cc1	98
O=C(COC(=O)CC1CCCC1)Nc1cc(C(F)(F)F)ccc1Cl	107
N#Cc1nc(-c2ccccc2)oc1NCCN1CCCCC1	101
COc1ccc(-c2cc(=O)c3cc(OC(=O)c4ccc(OC)c(OC)c4)ccc3o2)cc1	99
O=C1/C(=C/c2cc3ccccc3o2)CC/C1=C\c1cc2ccccc2o1	99
Cc1nc2ccccc2c2oc(C(=O)NC3CCCC3)cc12	96
CCc1ccc(C(=O)CSc2ccccc2C(=O)O)cc1	98
O=C(O)c1c(-c2ccccc2)[nH]n(-c2ccccc2)c1=O	97
CCc1cc2c(=O)c(-c3ccc4c(c3)OCO4)coc2cc1O	82*
SMILES	Vaccinia pol inh
CCOC(=O)CSc1ncnc2sc(C)c(C)c12	98
Cc1nn(C)c(C)c1NC(=O)/C=C/c1ccco1	103
O=C(O)C1C2CC=CC2c2cc(Cl)cc3c2N1CC1CC=CC31 (stereo not drawn)	100
CC(=O)Oc1c(Sc2ccccc2)c(C)nn1C(C)(C)C	83*
Cc1ccc2cc(C)c(NCc3cccnc3)nc2c1	99
Cc1ccc2[nH]c(-c3ccccc3)c(CN3CCCC3)c(=O)c2c1	100
C=CC1C[C@H]2CCC1C[C@H]2[C@H](O)c1ccnc2ccc(OC)cc12 (stereo partly drawn)	98
CCOC(=O)CSc1nc(C2CC2)cc(-c2ccccc2)c1C#N	99
COc1cc(/C(O)=C(\C#N)c2nc3ccccc3s2)cc(OC)c1OC	100
COc1ccc(-c2c(C)oc3cc(O)ccc3c2=O)cc1	101
O=c1c2ccccc2nc(SCc2ccccc2F)n1CCc1ccccc1	100
O=C(Nc1ccc2c(c1)OCCO2)N1C=CC(C(F)(F)F)=NCC1	87
CC(=S)/C=C1\Sc2ccccc2N1C	101
O=C(/C=C/C(=O)c1ccc2ccccc2c1)c1ccccc1	98
N#CCOc1ccc2c(C#N)c3ccccn3c2c1	106
O=C(CC1(O)C(=O)Nc2ccccc21)c1ccc2ccccc2c1 (stereo not drawn)	101
CCn1c(NCc2ccccn2)nc2ccccc21	113
CC(C)c1ccc([C@@H]2Nc3ccc(C(=O)O)cc3[C@@H]3C=CC[C@@H]32)cc1	23*
Nc1sc2c(c1C(=O)c1ccccc1)CCCC2	101
CC(=O)N1C(C(=O)NCc2ccc(C)cc2)CSC12CCN(C)CC2 (stereo not drawn)	99
COC(=O)c1ccc(NC(=S)N(C(C)C)C(C)C)cc1	95
CC(C)C(=O)Nc1nnc(-c2ccccc2)s1	60*
Cc1cc2nc(S(=O)(=O)Cc3cccc(C(F)(F)F)c3)[nH]c2cc1C	100
OC(CNCc1ccccc1)Cn1c2ccc(Cl)cc2c2cc(Cl)ccc21 (stereo not drawn)	100
Cc1nc(NCc2ccccn2)c2ccccc2n1	51*
SMILES	Vaccinia pol inh
CC1Cc2cc(OCC(=O)O)ccc2C1=O (stereo not drawn)	100
Nc1ccc(-c2cnc(-c3ccc(N)cc3)nc2)cc1	100
O=C(CNc1cc(C(F)(F)F)ccc1N1CCOCC1)N1CCc2ccccc2C1	78
CN1/C(=C/c2cccc[n+]2C)C=Cc2ccccc21	97
CCN(CC)S(=O)(=O)c1ccc(C(=O)NCCn2ccc3ccccc32)cc1	100
CN(C)c1ccc(C2=CC=CC(=C3C=CC(=[N+](C)C)C=C3)O2)cc1	39*
O=C(CC(NCc1ccccc1)c1ccccc1O)NCc1ccccc1 (stereo not drawn)	104
CC(C)Cn1c2ccccc2c2ccccc21	98
Cc1ccc(-n2nnnc2-c2nc3ccccc3s2)cc1	111
C/C(=N\C(=O)NN)c1cnn(-c2ccccc2)c1C	91
CCOC(=O)[C@H]1NC(=O)C[C@H]1c1ccccc1	96
O=C(c1ccc2c(c1)N(Cc1ccc(F)cc1)CCS2)N1CCCCC1	89
Nc1cc(Cl)ccc1C(=O)OCC(=O)c1ccccc1	83
Cc1ccc(C(=O)Nc2nnc(-c3ccccc3)s2)cc1	100
CCN(CC)c1ccc(/C=N/c2nc3c(s2)CCCC3)c(O)c1	99
Cc1cccc(CCNC(=O)c2cc3c(=O)n(C)c4ccccc4c3s2)c1	101
CC(Nc1ccccc1)C(=O)Nc1cc(C(F)(F)F)ccc1Cl (stereo not drawn)	100
Cc1nc2ccccc2cc1C(=O)NCc1ccccn1	109

High-throughput results (PubChem BioAssay)
